# Reference: ChEMBL document CHEMBL3988442, “University of Dundee, Small-Polar-MMV Screening Library” (2021)
# About 950 (1.4%) of roughly 69,000 compounds showed an effect of 50% or more. Shown is part of a subset that was picked to be rich in strong results.
# Tested on: Mycobacterium tuberculosis
# Assay: Cornell M. t heat shock assay; further: in the data most compounds retested in dose-response had high values
# Assay type: functional, organism-based
# Set-up: dose or concentration left out as unconfirmed
row,Structure (SMILES),Percent Effect
1,Cc1cccc(NC(=O)C2(n3cnnn3)CCCCC2)n1,-23.83%
2,CC(=O)N1CCC2(CC1)COCCN2Cc1ccc(F)cc1.O=C(O)C(F)(F)F,-4.953%
3,O=C(C1CCC1)N1C[C@@H]2CN(Cc3ccncc3)C(=O)[C@@H]2C1.O=C(O)C(F)(F)F,6.384%
4,CCOc1ccc2c(c1)CN(Cc1nc3c(cnn3C)c(=O)[nH]1)CC2,-1.196%
5,CC(C)(C)c1n[nH]cc1CNCC1CCN(C2CC2)C1.Cl (stereo not given),85.37%
6,Cc1cc(N(C)Cc2c(C)noc2C)n2nc(C)c(C)c2n1,-31.35%
7,Cn1ncc2c(=O)[nH]c(CN3CCCC3c3cccs3)nc21 (stereo not given),80.29%
8,CC(C)c1nc(CSc2nnc(C3CC3)n2CC(N)=O)no1,-3.28%
9,Cc1ccc(-n2cccn2)cc1S(=O)(=O)N1C[C@@H]2CC[C@H](C1)N(C)C2,23.12%
10,Br.O=C(CN(C1=NCCCCC1)c1ccc(Cl)cc1)c1ccccc1,102%
11,CN(C)[C@@H]1CN(C(=O)Cc2ccc(F)cc2)[C@@H]2CCCO[C@H]12.O=C(O)C(F)(F)F,-22.98%
12,Cc1noc(C)c1C(=O)N1C[C@H]2CC[C@@H]1CN(c1cnccn1)C2,-7.98%
13,Cc1cc(C)cc(CNC(c2ccccc2)c2nccn2C)c1 (stereo not given),112.3%
14,Cc1nc(CNCC2Cn3nncc3CO2)cs1.O=C(O)C(F)(F)F (stereo not given),3.892%
15,O=C(O)C(F)(F)F.O=C(O)C(F)(F)F.O=C(O)C(F)(F)F.c1ccc(CN2CC[C@]3(C[C@@H](Oc4ccccn4)CO3)C2)nc1,-28.12%
16,CCCc1nc(NCCOC)c2c(n1)c(C)nn2CC,-17.61%
17,CC/N=c1\nc(NCC)nc2n1C(O)(Nc1cccc(Cl)c1Cl)CS2 (stereo not given),0.756%
18,NCC1CN(c2nc(-c3ccccc3)nc3c2CCNCC3)CCO1 (stereo not given),43.48%
19,COc1ccccc1C(N)CC(C)C (stereo not given),-0.8675%
20,CN1CCCCC1c1ncc2c(n1)CCN(Cc1ccccc1Cl)C2 (stereo not given),87.15%
21,CC(C)CC(NC(=O)c1ccco1)c1nnc2ccccn12 (stereo not given),66.07%
22,CN(C)CCO[C@@H]1CC[C@H]2[C@H]1OCCN2C(=O)c1ccnnc1.O=C(O)C(F)(F)F,-33.17%
23,N#Cc1ncn(CC(=O)Cc2c(F)cccc2Cl)n1,85.52%

row,Structure (SMILES),Percent Effect
1,O=C(C1CC1)N1CCN(Cc2ccncc2)c2ncccc2C1.O=C(O)C(F)(F)F.O=C(O)C(F)(F)F,-4.601%
2,CC(C)(CNC(=O)C(C)(C)c1ccccc1F)C(N)=O,-4.561%
3,CCOCC(=O)N1CCC2(CC1)CC(c1ccccc1)CO2 (stereo not given),16.4%
4,O=C(N1CCCC1)N1CCC2(CC1)CN(c1cccnc1)C(=O)CO2.O=C(O)C(F)(F)F,-4.597%
5,CCCNC(=O)NC(=O)CNC(C)(C)c1ccc2c(c1)OCCO2,99.39%
6,Cc1ccc(-c2nc(CN3CCCC(Cn4cncn4)C3)cs2)o1 (stereo not given),9.33%
7,CCC(CNC(=O)c1ccccn1)N1CCc2ccccc2C1 (stereo not given),64.91%
8,Fc1ccc(CN2CCC3(CC2)CCN(c2ncccn2)CC3)cc1.O=C(O)C(F)(F)F.O=C(O)C(F)(F)F,-1.526%
9,CS(=O)(=O)CCNCc1ccc(OCc2cscn2)cc1,-2.969%
10,Cc1nn(C)cc1CN(C)C(=O)c1ccccn1,-16.12%
11,CN(C)C(=O)CNC(=O)c1ccc2ccc(N(C)CC3CC3)n2c1,51.54%
12,Cc1cc(N2CCN(Cc3ccnn3C)CC2)cc(C2CCCN2)n1.Cl (stereo not given),-17.02%
13,N#Cc1cc(NC(=O)c2ccsc2)ccc1N1CCC(O)CC1,11.62%
14,O=C(CC1CC2(CCN(CC3CC3)CC2)c2ccccc21)NC1CCC1.O=C(O)C(F)(F)F (stereo not given),-33.11%
15,Cc1ccc2c(c1)C(NC(=O)N(C)C)CC21CCN(CC2CC2)CC1.O=C(O)C(F)(F)F (stereo not given),-3.475%
16,O=C(O)C(F)(F)F.c1cnc(N2Cc3nccn3CC(COc3cccnc3)C2)nc1 (stereo not given),-4.281%
17,COc1ccccc1C(=O)NC(c1ccccn1)[C@H]1CC[C@H](CN)CC1 (stereo not given in full),95.79%
18,O=C(NCC1CCOCC1)[C@H]1C[C@@H]2CCN(Cc3ccccc3)C[C@H]2O1.O=C(O)C(F)(F)F,-21.55%
19,Cc1ccc(Cl)cc1N1CCC(CNC(=O)CC(F)(F)F)C1 (stereo not given),28.09%
20,Cc1nnc([C@@]23CCO[C@@H]2CCN(S(C)(=O)=O)C3)o1,-10.32%
21,CN1CCCC1c1cncc(C(=O)NCCN2CCCCC2)n1 (stereo not given),-9.497%
22,Cc1ccc2c(c1)CCC21CCN(C(=O)CN(C)C)CC1.O=C(O)C(F)(F)F,-22.19%
23,CCOC(=O)N1CCC2(CC1)N=C(CCC(C)C)NC2=O,12.74%

row,Structure (SMILES),Percent Effect
1,COCc1nc2cc(NCc3ccc(CO)o3)ccc2o1,-21.34%
2,O=C(Cc1ccsc1)N1C[C@@H]2CN(Cc3ccoc3)CCO[C@@H]2C1.O=C(O)C(F)(F)F,-1.836%
3,CC(C)Cc1nc(-c2ccnc(N3CCNCC3)n2)no1.Cl.Cl,-11.54%
4,COCC1Cn2nnc(-c3cnn(C)c3)c2CN1Cc1cccs1.O=C(O)C(F)(F)F (stereo not given),17.22%
5,CC(C)NC(=O)N1CCc2ncnc(-c3ccncc3)c2CC1.O=C(O)C(F)(F)F,36.54%
6,Cl.NC(=O)COc1ccc(CNCc2cc(F)ccc2F)cc1,-36.29%
7,O=C(O)C(F)(F)F.O=C(c1ccco1)N1CCO[C@@H]2CN(CC3CC3)CC[C@@H]2C1,-6.108%
8,CCN(CC)c1ccc(NS(=O)(=O)c2cccnc2)cn1,61.96%
9,c1cncc(O[C@H]2COCCN(Cc3c[nH]c4ccccc34)C2)c1,58.82%
10,CN1C(=O)C(c2ccccc2)CC12CCN(CCO)CC2.O=C(O)C(F)(F)F (stereo not given),-21.97%
11,Cn1cc(N2CC3(CCN(Cc4nccs4)CC3)OCC2=O)cn1.O=C(O)C(F)(F)F,-26.5%
12,c1ccc2sc(N3CCCN(c4ncnc5c4CCNC5)CC3)nc2c1,53.45%
13,CCC/N=c1/c(NC(=O)NCCOC)c(O)oc2ccccc12,-14.33%
14,CCc1c(C)sc(NC(=O)CN2CCN(CC)CC2)c1C(=O)OC,103.2%
15,Cc1ncc(CNCC(C)O)c2cc(C(=O)c3ccc(Br)cc3)oc12.Cl (stereo not given),10.59%
16,Cc1csc(CN2C[C@@H]3COC[C@]3(COCC(=O)N(C)C)C2)n1.O=C(O)C(F)(F)F,-22.07%
17,O=C(O)C(F)(F)F.O=C(c1cccs1)N1C[C@@H]2OCCN(CC3CCCO3)[C@@H]2C1 (stereo not given in full),-25.16%
18,CC(C)(C)Nc1c(C2CCCN(C(=O)C3CC3)C2)nc2ccccn12.Cl (stereo not given),-26.51%
19,Cc1cc(NCCc2nc(C)c[nH]2)nc(-c2ccccc2O)n1,7.352%
20,O=C(Cc1ccccn1)N1CCN2C[C@H](Oc3cncnc3)C[C@H]2C1.O=C(O)C(F)(F)F.O=C(O)C(F)(F)F,3.514%
21,CCN(Cc1cccc2c1OCO2)CC1CCCO1 (stereo not given),-23.06%
22,Cn1cnc(S(=O)(=O)N2CC3(CCN(CC4CC4)C3)C2)c1.O=C(O)C(F)(F)F.O=C(O)C(F)(F)F,2.143%
23,Cc1noc(C)c1C(=O)N1CCOC2(COCCN(C(C)C)C2)C1.O=C(O)C(F)(F)F (stereo not given),7.392%

row,Structure (SMILES),Percent Effect
1,CCOCc1cnc2n1CCN(C(=O)c1ccccc1)C2C (stereo not given),53.26%
2,CCNC(c1ccc(Br)cc1)c1cccnc1 (stereo not given),0.8227%
3,COc1ccc(C(=O)N2Cc3cc(C)ccc3OCC2CN(C)C)cc1.Cl (stereo not given),-9.159%
4,O=C(O)C(F)(F)F.O=C(O)C(F)(F)F.c1cnc(N2CCOC3(CCN(CC4CCCCC4)CC3)C2)nc1,13.11%
5,COc1ccc(CN2CCC3(CC2)CCN(CCN(C)C)C3=O)cc1.O=C(O)C(F)(F)F.O=C(O)C(F)(F)F,-10.28%
6,CCc1ncc(C(=O)N2CC[C@@H]3CC[C@H](C2)N3C)cn1,-16.81%
7,Cn1cnc2c1CCN(Cc1csc(-c3ccsc3)n1)C2,121.8%
8,COc1c(CNC(c2cccc(F)c2)c2nccn2C)c(C)nn1C (stereo not given),-20.66%
9,COCCN1C(=O)C[C@H]2[C@H]1CCN2Cc1ccccc1.O=C(O)C(F)(F)F,3.349%
10,Cl.O=C(NCc1ccc(Cl)cc1)N1CCN(CC(O)C2CC2)CC1 (stereo not given),7.084%
11,Cc1nn(C)c(C)c1C1CCCN1Cc1nc(N)c2ccccc2n1 (stereo not given),-13.27%
12,Cc1nc(NC(C)C)nc2c1CN(Cc1nccn1C)CC2,12.34%
13,Cn1cc(CN2C[C@H]3CCC[C@@]3(COCC3CC3)C2)cn1.O=C(O)C(F)(F)F,12.92%
14,CC(C)OCCCN(Cc1cnn(C)c1)Cc1ccccn1.O=C(O)CC(O)(CC(=O)O)C(=O)O,-10.12%
15,CCN1CCC(c2nc3ccc(NC4CCC4)cn3n2)CC1.O=C(O)C(F)(F)F,28.46%
16,CCc1noc(CS(=O)(=O)Cc2ccccc2C)n1,31.56%
17,Cc1cc(C)nc(N2CCCC(c3cccc(-n4ccnc4)n3)C2)n1 (stereo not given),68.58%
18,N#Cc1ccc(C(=O)N2CC[C@H]3[C@@H]2CCC(=O)N3c2cccnc2)cc1.O=C(O)C(F)(F)F,0.7242%
19,O=C(CN1CC(c2nc(-c3ccco3)no2)C1)NCCc1ccccc1.O=C(O)C(=O)O,-7.325%
20,CCc1nnc(CN(C)c2cc(C)nc3c(C)c(C)nn23)o1,-40%
21,CCC1=N[C@@]2(CC[C@@H]3CN(Cc4ccccc4C)C[C@@H]32)C(=O)N1C.O=C(O)C(F)(F)F,-3.912%
